Bioassay records deposited in PubChem BioAssay by Broad Institute.
Rows were chosen to be rich in hits. Some 2.1% of all compounds tested hit in one or more screens of this group.
Casp6 inh: human caspase-6 inhibitors, primary screen, biochemical, VEID-R110 fluorescence, single point, set 2. P55212. purified caspase-6, Z-VEID-R110 cleavage fluorescence. inhibition, % at 12.5 µM. 0.53% of 350,000 active;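 active = mean inhibition across replicates at least about 35%, with every replicate also reaching that limit, limit read from the data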
Target sequence (P55212 24-179 limits assumed): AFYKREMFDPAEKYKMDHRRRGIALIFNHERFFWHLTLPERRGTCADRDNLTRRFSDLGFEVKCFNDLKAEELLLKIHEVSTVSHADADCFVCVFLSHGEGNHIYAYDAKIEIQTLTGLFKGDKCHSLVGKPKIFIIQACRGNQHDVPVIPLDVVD
Target sequence (P55212 194-293 limits assumed): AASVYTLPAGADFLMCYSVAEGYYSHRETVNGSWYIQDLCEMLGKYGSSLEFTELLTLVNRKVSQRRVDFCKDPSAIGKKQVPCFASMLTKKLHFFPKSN
NSD2 inh: NSD2 histone methyltransferase inhibitors, primary screen, biochemical, AlphaScreen, single concentration, set 2; Histone-lysine N-methyltransferase NSD2 (Homo sapiens), O96028; NSD2 peptide methylation, 120 min; inhibition, % at 12.5 µM; 0.54% of 310,000 active; AID 743445, 2014; in the data active = inhibition above about 50%
ARNT-TACC3 inh: disruptors of ARNT/TACC3 protein interaction, primary screen, biochemical, AlphaScreen, single concentration; Transforming acidic coiled-coil-containing protein 3 (Homo sapiens), Q9Y6A5; AlphaScreen His-ARNT PAS-B/GST-TACC3 binding, luminescence; TACC3 fragment carries E629A point mutation; inhibition, % at 9.99 µM; 0.66% of 390,000 active;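 active = mean inhibition of replicates at least 50% and at least half of replicates each reaching 50%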
SIRT5 inh: SIRT5 desuccinylase inhibitors, primary screen, biochemical, fluorescence imaging, single point, set 5. NAD-dependent protein deacylase sirtuin-5, mitochondrial (Homo sapiens), Q9NXA8. Purified SirT5, succinyl-peptide AMC, trypsin-coupled fluorescence. inhibition, % at 15 µM. 1.1% of 330,000 active. AID 652115, 2013; in the data active = inhibition above about 15%
Target sequence (Q9NXA8 whole entry, looked up): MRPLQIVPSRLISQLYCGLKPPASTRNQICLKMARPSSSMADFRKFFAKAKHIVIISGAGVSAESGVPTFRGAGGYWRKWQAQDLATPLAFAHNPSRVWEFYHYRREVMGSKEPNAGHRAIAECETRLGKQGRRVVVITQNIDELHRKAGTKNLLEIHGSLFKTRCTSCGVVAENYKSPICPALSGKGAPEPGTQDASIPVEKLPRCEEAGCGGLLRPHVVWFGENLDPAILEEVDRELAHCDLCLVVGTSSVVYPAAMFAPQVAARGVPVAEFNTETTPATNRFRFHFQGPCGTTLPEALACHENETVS
PfHsp90 yeast 2: growth inhibition of PfHsp90-expressing yeast, primary screen, antimalarial PfHsp90 inhibitor project, S. cerevisiae, BacTiter-Glo luminescence, single point, set 2; BacTiter-Glo ATP, 48 h; yeast lacking PDR1 and PDR3 efflux regulators; inhibition, % at 9.4 µM; 0.32% of 310,000 active;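 active = every replicate shows inhibition above about 80%, whatever the replicate mean, limit read from the data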
Large screens that a line does not name were inactive; ! = a repeat was not active.

Cc1cc(C=O)c(C)n1-c1ccc(N2CCCCC2)c([N+](=O)[O-])c1	NSD2 inh 64.7 (no result: Casp6 inh, SIRT5 inh)
C/C(=N/NC(=O)c1cc(O)c(O)c(O)c1)c1ccc([N+](=O)[O-])cc1	Casp6 inh 74 (no result: ARNT-TACC3 inh)
Cc1noc(C)c1S(=O)(=O)Nc1ccc2c(c1)C(=O)N([C@H](C)CO)C[C@@H](C)[C@@H](CN(C)Cc1ccc(C(F)(F)F)cc1)OCCCC[C@@H](C)O2	SIRT5 inh 24 (no result: NSD2 inh, PfHsp90 yeast 2)
CCOc1cc(C(=O)OCc2ccc([N+](=O)[O-])cc2)ccc1OCC(=O)N1CCOCC1	none (no result: ARNT-TACC3 inh)
O=[N+]([O-])c1ccc(S(=O)Cc2ccccc2)c([N+](=O)[O-])c1 (stereo unspecified)	PfHsp90 yeast 2 136.8
C[C@@H]1CCCCO[C@H](CN(C)C(=O)CCC(F)(F)F)[C@H](C)CN([C@@H](C)CO)C(=O)c2cc(NC(=O)CCCN(C)C)ccc2O1	none (no result: Casp6 inh, NSD2 inh, SIRT5 inh, PfHsp90 yeast 2)
COc1ccc(S(=O)(=O)Nc2ccc3c(c2)C(=O)N([C@H](C)CO)C[C@@H](C)[C@H](CN(C)C(=O)Nc2ccc(F)cc2)OCCCC[C@@H](C)O3)cc1	SIRT5 inh 15.4 (no result: NSD2 inh, PfHsp90 yeast 2)
COc1ccc([C@H]2CN(CCc3ccccc3)C(=O)[C@@H]2CC(=O)Nc2ccccc2)cc1	SIRT5 inh 17.7 (no result: NSD2 inh, ARNT-TACC3 inh, PfHsp90 yeast 2)
CCOC(=O)C1=C(C)N=c2s/c(=C/c3cccc([N+](=O)[O-])c3O)c(=O)n2C1c1cc(OC)c(OC)c(OC)c1 (stereo unspecified)	ARNT-TACC3 inh 74
C[C@@H]1CN([C@@H](C)CO)S(=O)(=O)c2ccc(/C=C/c3ccccc3)cc2O[C@H]1CN(C)C(=O)c1ccccc1	none (no result: Casp6 inh, NSD2 inh, SIRT5 inh, PfHsp90 yeast 2)
C=CCNC(=O)COc1c(C)ccc(C)c1C	SIRT5 inh 23 (no result: PfHsp90 yeast 2)
COc1ccc(NC(=O)CC2C(=O)N(Cc3cccs3)C(=S)N2C(C)C)cc1 (stereo unspecified)	SIRT5 inh 31.2
C[C@@H]1CCCCO[C@H](CN(C)Cc2ccccc2)[C@H](C)CN([C@H](C)CO)C(=O)c2cc(NC(=O)NC3CCCCC3)ccc2O1	none (no result: NSD2 inh, PfHsp90 yeast 2)
COc1ccc(S(=O)(=O)Nc2ccc3c(c2)C(=O)N([C@@H](C)CO)C[C@@H](C)[C@@H](CN(C)S(=O)(=O)c2ccc(Cl)cc2)OCCCC[C@@H](C)O3)cc1	SIRT5 inh 15 (no result: NSD2 inh, PfHsp90 yeast 2)
COCC#Cc1cnc2c(c1)C(=O)N([C@H](C)CO)C[C@@H](C)[C@@H](CN(C)C(=O)c1ccc(F)cc1)O2	none (no result: NSD2 inh, PfHsp90 yeast 2)
C[C@H]1CCCCO[C@H](CN(C)C(=O)Nc2ccc3c(c2)OCO3)[C@@H](C)CN([C@@H](C)CO)C(=O)c2cc(NS(=O)(=O)c3ccccc3)ccc2O1	none (no result: NSD2 inh, PfHsp90 yeast 2)
Cc1ccc(S(=O)(=O)N(C)C[C@@H]2Oc3ccc(NC(=O)Cn4cnnn4)cc3C(=O)N([C@@H](C)CO)C[C@H]2C)cc1	ARNT-TACC3 inh active! (no result: NSD2 inh)
Cc1ccc2cc(CN(Cc3ccc(F)cc3)Cc3nnnn3C3CCCC3)c(=O)[nH]c2c1	SIRT5 inh 28.8
COc1ccc(-c2ccc([C@H]3[C@@H](CO)N4C(=O)CNC[C@H]34)cc2)cc1	none (no result: NSD2 inh, ARNT-TACC3 inh, PfHsp90 yeast 2)
CC(=O)N1CC2(C1)[C@H](c1ccc(-c3cccc(F)c3)cc1)[C@H](CO)N2CC1CCOCC1	none (no result: NSD2 inh, ARNT-TACC3 inh, PfHsp90 yeast 2)
Cc1sc(NC(=O)c2ccco2)c(C(c2ccccc2)N2CCC(C)CC2)c1C (stereo unspecified)	SIRT5 inh 18
Cc1oc(-c2ccc(Cl)cc2)nc1CN1CCCC(C(=O)N2CCN(C(=O)c3ccco3)CC2)C1 (stereo unspecified)	none (no result: NSD2 inh, PfHsp90 yeast 2)
O=C(NN1C(=O)/C(=C/c2ccc(O)c(O)c2)SC1=S)c1ccccc1	Casp6 inh 45 (no result: NSD2 inh)
CCC(C)(C)n1nnnc1C(c1ccncc1)N1CCC(Cc2ccccc2)CC1 (stereo unspecified)	none (no result: Casp6 inh, SIRT5 inh)
Cc1nn2c(N3CCN(C)CC3)cc(C(C)(C)C)nc2c1-c1ccccc1	SIRT5 inh 15
COc1cc(/C=C2\SC(=O)NC2=O)ccc1Oc1ccc([N+](=O)[O-])cc1[N+](=O)[O-]	Casp6 inh 38.8 (no result: NSD2 inh)
COCCOC(=O)N1C(=O)[C@@]2(c3ccccc31)[C@H](c1ccccc1OCCO)N1[C@H](c3ccccc3)[C@H](c3ccccc3)OC(=O)[C@H]1[C@@H]2C(=O)N1CCCCCCC1	none (no result: NSD2 inh, PfHsp90 yeast 2)
Cc1ccc(C)c(-n2c(SCC(=O)N3CCCC3)nnc2-c2ccccn2)c1	ARNT-TACC3 inh 46 (no result: Casp6 inh, SIRT5 inh)
CCOC(=O)N1CCN(C(=O)c2ccc(OC(C)=O)cc2)CC1	none
O=C(C[C@@H]1CC[C@H](NC(=O)c2ccncc2)[C@@H](CO)O1)NCC1CCCCC1	none (no result: NSD2 inh, PfHsp90 yeast 2)
Cc1cccc(C(=O)O/N=C(\c2ccccc2)c2cccnc2)c1	none
COc1ccc(OC)c(N(CC(=O)Nc2ccccc2)S(C)(=O)=O)c1	Casp6 inh 36.6
CN(C)c1ccc(O)c2c1CC1CC3C(N(C)C)C(=O)C(C(N)=O)=C(O)[C@@]3(O)C(=O)C1=C2O (stereo partly specified)	none (no result: NSD2 inh)
COc1cc(-c2noc(C)c2/C=C/c2cccc([N+](=O)[O-])c2)cc(OC)c1OC	none (no result: NSD2 inh)
CC(C)C#Cc1cnc2c(c1)C(=O)N([C@@H](C)CO)C[C@H](C)[C@@H](CN(C)C(=O)Cc1ccccn1)O2	SIRT5 inh 17 (no result: NSD2 inh, PfHsp90 yeast 2)
C[C@H]1CN([C@@H](C)CO)C(=O)c2c(c3ccccc3n2C)-c2ccccc2CO[C@H]1CN(C)S(=O)(=O)c1ccc(C(F)(F)F)cc1	none (no result: NSD2 inh, ARNT-TACC3 inh, PfHsp90 yeast 2)
CCC(C)(C)n1nnnc1C(c1cccnc1)N1CCC(Cc2ccccc2)CC1 (stereo unspecified)	PfHsp90 yeast 2 83.2
O=C(Nc1cccc(Cl)c1)c1cccc(N2C(=O)C3CC=CCC3C2=O)c1 (stereo unspecified)	Casp6 inh 35.5
COc1ccccc1NC(=O)N(C)C[C@@H]1OCc2cn(nn2)CCCC(=O)N([C@@H](C)CO)C[C@@H]1C	none (no result: NSD2 inh, PfHsp90 yeast 2)
COc1cccc(NC(=O)c2ccccc2)c1	SIRT5 inh 32 (no result: NSD2 inh)
C/C=C/c1cnc2c(c1)C(=O)N([C@@H](C)CO)C[C@@H](C)[C@@H](CN(C)C(=O)C1CCCCC1)O2	none (no result: NSD2 inh, PfHsp90 yeast 2)
Cc1noc(C)c1S(=O)(=O)Nc1ccc2c(c1)C(=O)N([C@@H](C)CO)C[C@@H](C)[C@@H](CN(C)S(C)(=O)=O)O2	none (no result: NSD2 inh, PfHsp90 yeast 2)
CC(=O)N1[C@H](C(=O)NC2CCC2)[C@@H](CO)[C@@H]2Cn3c(ccc(C4=CCCC4)c3=O)[C@@H]21	none (no result: NSD2 inh, ARNT-TACC3 inh, PfHsp90 yeast 2)
CC1=NNC(=O)/C1=C\c1cn(-c2ccccc2)nc1-c1ccc(F)cc1	none (no result: Casp6 inh, NSD2 inh, SIRT5 inh, PfHsp90 yeast 2)
CCN1CCN(C(=O)c2ccc(C(F)(F)F)cc2)CC1	SIRT5 inh 20
COCC(=O)N1C[C@@H](C)[C@@H](OC)CN(C)C(=O)c2cc(NC(=O)c3cc(C)on3)ccc2OC[C@@H]1C	none (no result: NSD2 inh, PfHsp90 yeast 2)
